# Compound activity (PubChem BioAssay)
# This is a sample that favours compounds with a hit; in the whole collection about 7.4% have one here.
# SNCA expr inhib: inhibitors of alpha-synuclein (SNCA) gene expression. HEK-293 SNCA-luciferase knock-in, luminescence, 24 h. Potency, µM (highest dose often 57.2 µM), most hits filed as inhibitors. hit rate 0.17% among 140,000. AID 1671194; also: nearly all actives have a fitted effect of over 45% in size
# HEK cytotox: kills HEK 293 cells | HEK 293 viability, ATP luminescence (CellTiter-Glo), 48-72 h | Potency, µM (top dose mostly 115 µM), most hits filed as inhibitors | hit rate 6.6% among 94,000; also: nearly all actives have a fitted effect of over 60% in size
#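 Luminescence from cellular ATP, measured with CellTiter-Glo, indicates HEK 293 viability. Cells plated at 250 cells/well are treated with compound for 48 or 72 hr at 37 degree Celsius before reagent addition.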
# SNCA viab count: counter-screen for SNCA expression inhibitors: cell viability. hit rate 0.12% among 150,000. Potency, µM (highest dose often 57.1 µM), most hits filed as cytotoxic. AID 1671193. HEK-293-SNCA-luc viability, GF-AFC fluorescence, 24 h; also: nearly all actives have a fitted effect of over 30% in size
#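 Cytotoxicity counterscreen: after 24 h compound treatment of genome-edited SNCA-luciferase HEK-293 cells, live-cell protease substrate GF-AFC read by fluorescence after 30 min; activity scaled between DMSO (0%) and medium-only (-100%), curves Hill-fitted.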
# hNpr1 antagonist: blocks ANP-stimulated signaling of human Npr1 receptor; P16066; HEK293 hNpr1 GloSensor cGMP, ANP-stimulated luminescence; Potency, µM (series often up to 46.3 µM), hits mostly inhibitors; hit rate 1.6% among 76,000; calls by dose curve; also: nearly all actives have a fitted effect of over 60% in size
#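 Compound pre-incubated 30 min at room temperature on GloSensor-loaded HEK293 cells stably carrying hNpr1 and the pGS-40F cGMP biosensor. Stimulation uses hNppA at 0.1 nM final; luminescence is taken at baseline and 20 min post-agonist.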
# 3T3 cytotox: cytotoxic compounds in NIH 3T3 cells | NIH 3T3 viability, CellTiter-Glo ATP luminescence, 48-72 h | Potency, µM (highest dose often 96.7 µM), usual class: inhibitors | hit rate 4.3% among 94,000; also: nearly all actives have a fitted effect of over 55% in size
#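 ATP-dependent luminescence (CellTiter-Glo) served as the viability signal for NIH 3T3 cells treated with compound for 48 or 72 hr at 37 °C.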
# Luciferase inh: inhibitors of firefly (Photinus pyralis) luciferase; P08659; purified P. pyralis luciferase, luminescence, biochemical; Potency, µM (doses to about 115 µM), hits mostly inhibitors; hit rate 2.5% among 76,000; AID 1347043; also: nearly all actives have a fitted effect of over 65% in size
#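 Purified P. pyralis luciferase (10nM final) in 50mM Tris acetate pH 7.5, 10mM Mg acetate, 0.01% Tween-20, 0.05% BSA with 10uM D-luciferin and 10uM ATP. Compounds titrated qHTS. Luminescence imaged on CCD.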
# Numbers stand for hits; n = inactive; u = inconclusive; x = not tested or not shown; ! = not active in a repeat; [ ] = remark or other dose. Unless noted, calls follow the shape of the dose curve; as a rule, active = well fitted curve in the direction sought with a large enough effect; inconclusive = small, poorly fitted or top-dose-only effect, or another doubt; inactive = no such curve, though single readings can be large; an effect the other way counts as inactive or inconclusive.
SMILES,SNCA expr inhib,HEK cytotox,SNCA viab count,hNpr1 antagonist,3T3 cytotox,Luciferase inh
O=C(NCc1cc(F)cc(F)c1)c1ccc(N2CC3CC(C2)[C@H]2CCCC(=O)N2C3)nc1 (stereo not given in full),n,n,n,n,n,n
CNC(=O)c1cccc(-c2ccc3c(N4CCOC[C@@H]4C)nc(N4CCOC[C@@H]4C)nc3n2)c1,x,x,n,x,x,x
Cc1cccc(-c2cccc(CN3CCC(NC(=O)c4ccc(F)cc4)CC3)c2)c1,n,u,n,x,u,x
Cn1nc2n(c1=O)CCN(C(=O)c1ccc(F)cc1Cl)CC2,n,n,n,n,n,n
Cc1nnc2ccc(N3CCCC(NC(=O)NC4CCCC4)C3)nn12 (stereo not given),x,n,x,x,n,x
CN(C)C[C@@H]1CN(C2CCOCC2)C[C@H]1NC(=O)c1ccc(F)c(Cl)c1,n,79µM,n,n,u,n
Cc1nc(-c2ccccc2)n(Cc2ccccc2Cl)c(=O)c1CCO,n,u,n,n,45µM,n
CCc1cccc(NC(=O)C2CCCN(c3cnn(Cc4ccccc4)c(=O)c3)C2)c1 (stereo not given),n,u,n,n,u,n
Cc1ccc(CN2CCc3nc(C4CC4)nc(-c4ccc(O)cc4)c3C2)cc1,n,u,n,n,u,n
CCn1ccc(C(=O)N2CC[C@H]3C(=O)NCCCCCCN(Cc4ccncc4)[C@@H]3C2)n1,n,n,n,n,n,n
Cc1ccc(C)c(C(=O)N[C@@H]2CN(Cc3ccccn3)C[C@H]2CN(C)C)c1,n,79µM,n,n,n,n
COc1ccc(-c2cnc3[nH]cc(CC(=O)Nc4ccncc4)c3c2)cc1,n,u,n,u,32µM,n
COc1cc(OC)cc(C(=O)N2CCC(Cc3nc(-c4ccccc4)no3)CC2)c1,n,u,n,u,u,n
COc1ccc(NC(=O)c2c(C)nc3n2CCC(Nc2ccccc2)C3)cn1 (stereo not given),n,n,n,n,u,n
Cc1noc2c(NC3CCC(O)CC3)cc(-c3ccc(Cl)cc3)nc12 (stereo not given),u,89µM,n,n,22µM,n
C[C@H](O)c1onc(-c2ccccc2)c1C(=O)NC1CCCCC1,n,n,n,n,n,n
COc1ccc(CN2CCn3c(nn(-c4ccc(F)cc4F)c3=O)C2)cc1,n,u,n,n,n,n
COCC1CN(C)CC12CCN(C(=O)Cc1cccc(Cl)c1)CC2 (stereo not given),n,35.5µM,n,n,u,n
O=C(c1cc(F)ccc1F)N1CCC(Cc2nc(-c3ccccc3)n[nH]2)CC1,n,u,n,x,n,x
CCN(CC)C(=O)C[C@@H]1CCNC[C@@H]1Cc1cc(-c2ccc(C(C)(C)C)cc2)on1,n,40µM,u,n,40µM,n
COCc1ccc2c(c1)c(OC(C)(C)C(=O)Nc1cc(C)nn1C)nn2Cc1cccnc1,n,n,n,n,40µM,n
COc1ccc(-c2nnc(C[C@@H]3C[C@@H](C(C)C)[C@H](CN4CCN(c5ncccn5)CC4)C=C3C)o2)cc1,u,40µM,u,n,u,n
O=C(c1ccccc1Cl)N1CCC2(CC1)Cc1ccccc1NC2=O,n,44.7µM,n,n,u,n
CN(C)Cc1ccc(-c2cc3c(ccn3Cc3cccnc3)c(C3=CCOCC3)n2)cc1,n,56µM,n,n,25µM,n
CCCOc1ccc(CNC(=O)[C@@]23CCCC[C@H]2N(C)C(=O)CC3)cc1,n,n,n,n,n,n
SMILES,SNCA expr inhib,HEK cytotox,SNCA viab count,hNpr1 antagonist,3T3 cytotox,Luciferase inh
CS(=O)(=O)N1CCC(C2CCN(C(=O)c3cccc(C#N)c3)C2)CC1 (stereo not given),n,n,n[12.5 µM],n,n,n
O=C(O)Cn1ccc2cc(OCC3CCN(C(=O)CCC(F)(F)F)CC3)cnc21,n,n,n,n,89.1µM,n
CCCCS(=O)(=O)N1CCC2(CCC(=O)N(Cc3ccccc3)C2)CC1,n,n,n,n,n,n
O=C(NC1CCCC1)NC1CCN(Cc2cccc(-c3ccc(F)cc3F)c2)CC1,x,35µM!,x,x,u,x
C=CCO[C@@H]1C[C@H]2C(=O)Nc3ccc(-c4ccc(OC)cc4)cc3C(=O)N2C1,n,u,n,n,u,n
COc1ccc(C2Cn3nnc(-c4noc(-c5cc(F)ccc5F)n4)c3CO2)cc1 (stereo not given),n,n,u,n,n,n
NC(=O)Cc1c[nH]c2ncc(-c3cccc(C(F)(F)F)c3)cc12,n,u,n,n,32µM,n
Cc1nn(-c2ccc(F)cc2)c(Oc2ccccc2F)c1CCC(=O)N(C)C(C)C,n,35.5µM,n,n,u,n
Cc1ccc(-c2ccccc2CN2CCN(C(=O)Nc3ccccc3)CC2)cc1Cl,n,32µM,n[12.5 µM],x,u,x
CC(=O)N1CCC(Nc2cc(-c3ccc(Cl)cc3)nc3c(C)noc23)CC1,n,u,n,n,u,n
CC1=C[C@@H](CNS(=O)(=O)c2ccccc2)[C@H](C(C)C)C[C@H]1CC(=O)NCc1ccccn1,n,n,n,n,u,n
CC(=O)N1CCC(Nc2ncccc2-c2cc(-c3ccccc3)nc3c(C)noc23)CC1,n,100µM,n,n,u,n
O=C(CN1C(=O)C(c2ccccc2)=NC12CCCC2)Nc1cccc(C(F)(F)F)c1,n,n,n[12.5 µM],n,n,n
COCC(=O)N1CC(CNc2ccccc2)C2(C1)CN(c1ccccc1)C2 (stereo not given),n,u,n,n,n,n
Cc1cc(F)ccc1OCC(=O)c1ccc2c(c1)N(C(C)C(=O)N1CCCCC1)C(=O)CO2 (stereo not given),n,50.1µM,n,n,u,u
COCCN1C(=O)CS(=O)(=O)C12CCN(C(=O)Cc1ccc(OC)c(Cl)c1)CC2,n,n,n,n,n,n
CCS(=O)(=O)N1CCCC(Cc2ncc(C)n2Cc2ccc(F)cc2)C1 (stereo not given),n,n,n,n,n,n
O=C1CCC2(C(=O)NCCN3CCCCC3)CCCC=C2N1C1CCCC1 (stereo not given),n,n,n,n,n,n
COc1ccccc1C(O)c1nc(Nc2ccncc2)n[nH]1 (stereo not given),n,n,n,n,u,n
N#Cc1cccc(C(=O)NC2CCN(c3cc(-c4ccc(F)cc4)[nH]n3)C2)c1 (stereo not given),u,44.7µM,n,n,u,n
O=C(C1CC1)N1CCC(O)(c2csc(CN3CCc4ccccc4C3)n2)CC1,n,u,n,n,u,n
N#Cc1ccc(NC2CC(c3cc(N4CCC(O)C4)ncn3)C2)nc1 (stereo not given),n,n,n,n,16µM,n
Cc1ccc(C2Cn3nnc(C(=O)N4CCC(C(=O)NCc5cc(F)ccc5F)CC4)c3CO2)cc1 (stereo not given),n,n,n,n,n,35µM
